We go through one sequence from publication PMC7862700, “An all-to-all approach to the identification of sequence-specific readers for epigenetic DNA modifications on cytosine”.

Holding throughout (experiment): DAPPL (digital affinity profiling via proximity ligation, sequencing); 10 mM Tris-HCl pH 7.5, 50 mM NaCl, 1 mM DTT, 4% glycerol, room temperature, 30 min; GST-TFs on glutathione beads, 16-mer random dsDNA library, 0.1% formaldehyde crosslink after washing; high values mean tight binding
The target of one assay is T1, FEV (Homo sapiens, UniProt Q99581 1-238).
T1 sequence: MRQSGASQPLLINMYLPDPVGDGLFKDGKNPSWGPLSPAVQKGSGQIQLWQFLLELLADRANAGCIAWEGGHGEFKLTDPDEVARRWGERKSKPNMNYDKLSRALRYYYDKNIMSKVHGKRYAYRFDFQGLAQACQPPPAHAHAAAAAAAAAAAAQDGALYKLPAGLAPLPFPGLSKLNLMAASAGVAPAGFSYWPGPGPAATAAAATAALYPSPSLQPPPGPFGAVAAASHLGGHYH
To be noted: protein: recombinant; tags: N-terminal GST; dsDNA, one strand shown. The essentials:
(§1)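 Binding signal is each hexamer's read frequency for a factor divided by its frequency in the tag-only sample. The factors were GST-fused human transcription factors from yeast, captured on glutathione beads, DNA-barcoded and pooled with that sample. Pools were incubated with 200 nmole of a random double-stranded 16-mer DNA library in Tris/NaCl/DTT/glycerol buffer at room temperature for 30 min, then washed, crosslinked with 0.1% formaldehyde, proximity-ligated with BsaI/T4 ligase (1 h, 37 °C), PCR-amplified and sequenced on an Illumina NextSeq500.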

In the next assay the target is ETV5 (Homo sapiens, UniProt P41161 1-510). To be noted: protein: recombinant; tags: N-terminal GST; dsDNA, one strand shown. The essentials:
as §1

A further assay deals with HSF1 (Homo sapiens, UniProt Q00613 1-529). To be noted: protein: recombinant; tags: N-terminal GST; chain copies: 3; dsDNA, one strand shown. The essentials:
as §1

A further assay has as its target T2, SPIC (Homo sapiens, UniProt Q8N5J4 1-248).
T2 sequence: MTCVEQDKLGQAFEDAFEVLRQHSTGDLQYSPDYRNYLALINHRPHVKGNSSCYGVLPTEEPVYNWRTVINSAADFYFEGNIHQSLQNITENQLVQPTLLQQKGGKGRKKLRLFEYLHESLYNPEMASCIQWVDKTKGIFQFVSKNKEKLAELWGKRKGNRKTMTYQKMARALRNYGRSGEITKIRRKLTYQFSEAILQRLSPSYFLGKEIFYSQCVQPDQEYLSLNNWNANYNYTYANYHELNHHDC
To be noted: protein: recombinant; tags: N-terminal GST; dsDNA, one strand shown. The essentials:
as §1

The target of a further assay is ELF4 (Homo sapiens, UniProt Q99607 1-663). To be noted: protein: recombinant; tags: N-terminal GST; dsDNA, one strand shown. The essentials: as §1
Sequence of ELF4 (Q99607 whole entry): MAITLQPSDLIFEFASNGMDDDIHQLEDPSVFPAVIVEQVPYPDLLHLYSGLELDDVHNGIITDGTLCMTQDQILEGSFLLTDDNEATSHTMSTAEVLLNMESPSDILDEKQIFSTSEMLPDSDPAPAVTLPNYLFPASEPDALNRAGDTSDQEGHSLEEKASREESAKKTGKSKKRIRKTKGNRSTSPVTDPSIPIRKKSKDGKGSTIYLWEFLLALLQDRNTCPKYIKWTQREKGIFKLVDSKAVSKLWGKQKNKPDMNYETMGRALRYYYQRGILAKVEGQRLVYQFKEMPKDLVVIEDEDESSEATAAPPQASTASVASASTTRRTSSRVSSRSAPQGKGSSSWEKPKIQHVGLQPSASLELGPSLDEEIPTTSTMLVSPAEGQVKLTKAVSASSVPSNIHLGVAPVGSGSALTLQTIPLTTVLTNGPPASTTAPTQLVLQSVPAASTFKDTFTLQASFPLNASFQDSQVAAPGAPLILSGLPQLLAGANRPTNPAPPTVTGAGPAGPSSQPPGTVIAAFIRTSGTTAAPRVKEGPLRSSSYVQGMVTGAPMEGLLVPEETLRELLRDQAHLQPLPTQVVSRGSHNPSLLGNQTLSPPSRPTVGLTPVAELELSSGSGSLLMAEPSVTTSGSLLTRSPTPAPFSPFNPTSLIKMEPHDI
Another assay concerns the target T3, ELK4 (Homo sapiens, UniProt P28324-2 1-405).
T3 sequence: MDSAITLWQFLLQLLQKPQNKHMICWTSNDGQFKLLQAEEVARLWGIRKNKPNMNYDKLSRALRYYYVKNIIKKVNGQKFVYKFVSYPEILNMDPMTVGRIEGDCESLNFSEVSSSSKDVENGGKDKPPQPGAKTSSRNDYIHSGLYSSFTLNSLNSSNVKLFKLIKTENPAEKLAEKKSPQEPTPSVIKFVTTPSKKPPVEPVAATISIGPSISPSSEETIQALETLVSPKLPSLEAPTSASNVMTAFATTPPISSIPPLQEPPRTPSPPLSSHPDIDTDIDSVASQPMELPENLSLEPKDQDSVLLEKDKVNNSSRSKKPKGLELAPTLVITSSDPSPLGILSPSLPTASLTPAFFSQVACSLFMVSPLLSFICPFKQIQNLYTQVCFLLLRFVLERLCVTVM
To be noted: protein: recombinant; tags: N-terminal GST; dsDNA, one strand shown. The procedure, abridged: as §1

A further assay addresses T4, ETV2 (Homo sapiens, UniProt O00321 1-342).
T4 sequence: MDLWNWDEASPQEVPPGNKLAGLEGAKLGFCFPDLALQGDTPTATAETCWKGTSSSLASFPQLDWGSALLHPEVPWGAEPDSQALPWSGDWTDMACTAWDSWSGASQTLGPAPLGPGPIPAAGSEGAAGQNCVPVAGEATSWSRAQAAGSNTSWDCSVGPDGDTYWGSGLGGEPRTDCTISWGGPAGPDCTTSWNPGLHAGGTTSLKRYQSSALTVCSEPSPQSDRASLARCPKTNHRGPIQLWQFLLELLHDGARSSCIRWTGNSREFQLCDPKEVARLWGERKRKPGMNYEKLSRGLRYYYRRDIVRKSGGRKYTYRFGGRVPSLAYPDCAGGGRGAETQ
To be noted: protein: recombinant; tags: N-terminal GST; dsDNA, one strand shown. The procedure, abridged:
as §1

For a further assay, the target named is T5, ELF3 (Homo sapiens, UniProt P78545 1-371).
T5 sequence: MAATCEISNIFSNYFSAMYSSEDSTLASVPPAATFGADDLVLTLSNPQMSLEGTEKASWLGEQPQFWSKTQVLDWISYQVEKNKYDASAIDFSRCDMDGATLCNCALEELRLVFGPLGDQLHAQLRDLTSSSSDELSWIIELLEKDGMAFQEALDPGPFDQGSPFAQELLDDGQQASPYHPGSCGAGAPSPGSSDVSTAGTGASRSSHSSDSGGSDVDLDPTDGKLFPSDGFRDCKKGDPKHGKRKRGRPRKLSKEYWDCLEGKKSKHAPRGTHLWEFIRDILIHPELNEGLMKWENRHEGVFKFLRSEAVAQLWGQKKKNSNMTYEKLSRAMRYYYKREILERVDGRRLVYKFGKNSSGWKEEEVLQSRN
To be noted: protein: recombinant; tags: N-terminal GST; dsDNA, one strand shown. The procedure, abridged: as §1

The target in a further assay is CRX (Homo sapiens, UniProt O43186 1-299). To be noted: protein: recombinant; tags: N-terminal GST; dsDNA, one strand shown. The procedure, abridged:
as §1

A further assay deals with ETV1 (Homo sapiens, UniProt P50549 1-477). To be noted: protein: recombinant; tags: N-terminal GST; dsDNA, one strand shown. The procedure, abridged:
as §1

In another assay the target is T6, ERF (Homo sapiens, UniProt P50548 1-548).
T6 sequence: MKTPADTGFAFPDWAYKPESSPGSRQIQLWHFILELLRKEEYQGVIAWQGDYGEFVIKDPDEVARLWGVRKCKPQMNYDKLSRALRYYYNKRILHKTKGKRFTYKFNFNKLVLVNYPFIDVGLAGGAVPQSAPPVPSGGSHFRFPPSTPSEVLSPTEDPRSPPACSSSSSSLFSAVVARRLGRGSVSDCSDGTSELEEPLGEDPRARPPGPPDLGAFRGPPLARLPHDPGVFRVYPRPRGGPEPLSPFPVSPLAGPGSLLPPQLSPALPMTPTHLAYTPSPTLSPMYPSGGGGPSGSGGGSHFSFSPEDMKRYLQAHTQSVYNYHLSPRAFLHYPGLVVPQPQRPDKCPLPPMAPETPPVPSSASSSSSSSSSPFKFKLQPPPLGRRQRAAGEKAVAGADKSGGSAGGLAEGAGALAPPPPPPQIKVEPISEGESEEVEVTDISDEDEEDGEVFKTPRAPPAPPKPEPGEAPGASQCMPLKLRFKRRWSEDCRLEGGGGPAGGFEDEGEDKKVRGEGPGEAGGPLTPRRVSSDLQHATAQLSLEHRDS
To be noted: protein: recombinant; tags: N-terminal GST; dsDNA, one strand shown. The essentials: as §1

The target of the next assay is T7, ETV3L (Homo sapiens, UniProt Q6ZN32 1-361).
T7 sequence: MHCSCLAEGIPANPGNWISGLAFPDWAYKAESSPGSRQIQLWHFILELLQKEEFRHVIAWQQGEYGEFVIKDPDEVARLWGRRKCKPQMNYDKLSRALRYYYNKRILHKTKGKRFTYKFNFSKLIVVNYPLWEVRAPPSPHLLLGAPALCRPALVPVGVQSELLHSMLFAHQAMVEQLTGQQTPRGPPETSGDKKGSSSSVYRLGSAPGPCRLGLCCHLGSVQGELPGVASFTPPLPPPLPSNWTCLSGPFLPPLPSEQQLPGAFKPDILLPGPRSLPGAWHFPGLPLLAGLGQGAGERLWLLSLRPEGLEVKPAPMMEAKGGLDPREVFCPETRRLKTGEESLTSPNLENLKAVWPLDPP
To be noted: protein: recombinant; tags: N-terminal GST; dsDNA, one strand shown. The procedure, abridged: as §1

The target in a further assay is T8, ETS2 (Homo sapiens, UniProt P15036 1-469).
T8 sequence: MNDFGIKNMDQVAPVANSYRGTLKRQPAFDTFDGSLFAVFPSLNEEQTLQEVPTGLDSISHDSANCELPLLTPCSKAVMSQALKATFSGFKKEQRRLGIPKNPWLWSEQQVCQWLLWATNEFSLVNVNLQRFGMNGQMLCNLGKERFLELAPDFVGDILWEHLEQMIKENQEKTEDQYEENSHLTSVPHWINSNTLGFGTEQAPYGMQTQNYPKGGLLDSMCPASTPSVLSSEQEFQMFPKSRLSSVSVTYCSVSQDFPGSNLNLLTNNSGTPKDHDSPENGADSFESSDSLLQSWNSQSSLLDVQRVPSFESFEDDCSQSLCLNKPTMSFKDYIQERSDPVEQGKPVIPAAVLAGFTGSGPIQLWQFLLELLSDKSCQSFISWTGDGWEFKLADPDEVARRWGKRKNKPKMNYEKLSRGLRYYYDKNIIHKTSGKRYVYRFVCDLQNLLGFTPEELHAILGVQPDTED
To be noted: protein: recombinant; tags: N-terminal GST; dsDNA, one strand shown. The essentials: as §1

The target in the next assay is T9, SPDEF (Homo sapiens, UniProt O95238 1-335).
T9 sequence: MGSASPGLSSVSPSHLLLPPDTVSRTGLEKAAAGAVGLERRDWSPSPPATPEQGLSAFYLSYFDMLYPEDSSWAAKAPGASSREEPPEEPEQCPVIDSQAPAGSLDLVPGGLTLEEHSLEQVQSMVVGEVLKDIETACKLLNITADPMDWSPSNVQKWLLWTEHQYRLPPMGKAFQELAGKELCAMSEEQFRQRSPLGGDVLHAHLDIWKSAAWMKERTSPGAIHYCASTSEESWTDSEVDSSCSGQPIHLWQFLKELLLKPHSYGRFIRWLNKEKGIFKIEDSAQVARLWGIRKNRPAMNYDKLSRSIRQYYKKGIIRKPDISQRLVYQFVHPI
To be noted: protein: recombinant; tags: N-terminal GST; dsDNA, one strand shown. The essentials:
as §1

Another assay addresses T10, ETV7 (Homo sapiens, UniProt Q9Y603 1-341).
T10 sequence: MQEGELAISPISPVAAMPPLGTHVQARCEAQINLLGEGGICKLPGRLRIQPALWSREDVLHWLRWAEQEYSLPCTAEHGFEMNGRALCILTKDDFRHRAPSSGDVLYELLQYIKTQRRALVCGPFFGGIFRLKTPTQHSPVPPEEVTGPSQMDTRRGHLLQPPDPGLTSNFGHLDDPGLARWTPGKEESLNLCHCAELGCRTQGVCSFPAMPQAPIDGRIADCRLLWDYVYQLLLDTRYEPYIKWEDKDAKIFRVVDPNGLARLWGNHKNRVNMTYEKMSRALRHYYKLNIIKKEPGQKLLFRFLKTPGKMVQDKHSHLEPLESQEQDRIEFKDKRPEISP
To be noted: protein: recombinant; tags: N-terminal GST; dsDNA, one strand shown. The essentials:
as §1

The target in another assay is T11, ELF5 (Homo sapiens, UniProt Q9UKW6-2 1-255).
T11 sequence: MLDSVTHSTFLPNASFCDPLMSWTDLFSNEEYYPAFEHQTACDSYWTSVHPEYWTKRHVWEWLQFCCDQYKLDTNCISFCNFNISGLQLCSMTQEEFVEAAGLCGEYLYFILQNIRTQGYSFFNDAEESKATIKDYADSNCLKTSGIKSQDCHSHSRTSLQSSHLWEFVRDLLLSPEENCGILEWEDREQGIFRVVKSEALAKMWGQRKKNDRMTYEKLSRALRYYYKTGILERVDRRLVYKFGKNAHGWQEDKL
To be noted: protein: recombinant; tags: N-terminal GST; dsDNA, one strand shown. The essentials:
as §1

The target of a further assay is T12, ETV3 (Homo sapiens, UniProt P41162-2 1-143).
T12 sequence: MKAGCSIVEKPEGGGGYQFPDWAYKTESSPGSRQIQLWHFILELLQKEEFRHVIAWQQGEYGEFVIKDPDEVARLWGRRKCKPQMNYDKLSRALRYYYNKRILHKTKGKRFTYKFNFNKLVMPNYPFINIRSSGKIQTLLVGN
To be noted: protein: recombinant; tags: N-terminal GST; dsDNA, one strand shown. The essentials: as §1

The target in another assay is ETV6 (Homo sapiens, UniProt P41212 1-452). To be noted: protein: recombinant; tags: N-terminal GST; dsDNA, one strand shown. The procedure, abridged:
as §1

Sequence of CRX (O43186 whole entry): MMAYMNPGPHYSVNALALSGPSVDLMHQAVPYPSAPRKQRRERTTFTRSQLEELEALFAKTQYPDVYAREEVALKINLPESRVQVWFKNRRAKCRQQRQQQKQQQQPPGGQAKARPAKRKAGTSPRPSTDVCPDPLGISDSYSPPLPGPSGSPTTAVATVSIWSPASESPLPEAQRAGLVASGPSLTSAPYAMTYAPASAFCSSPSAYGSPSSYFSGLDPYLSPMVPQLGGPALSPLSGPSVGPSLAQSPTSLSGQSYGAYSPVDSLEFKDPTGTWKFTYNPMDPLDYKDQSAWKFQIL
Sequence of HSF1 (Q00613 whole entry): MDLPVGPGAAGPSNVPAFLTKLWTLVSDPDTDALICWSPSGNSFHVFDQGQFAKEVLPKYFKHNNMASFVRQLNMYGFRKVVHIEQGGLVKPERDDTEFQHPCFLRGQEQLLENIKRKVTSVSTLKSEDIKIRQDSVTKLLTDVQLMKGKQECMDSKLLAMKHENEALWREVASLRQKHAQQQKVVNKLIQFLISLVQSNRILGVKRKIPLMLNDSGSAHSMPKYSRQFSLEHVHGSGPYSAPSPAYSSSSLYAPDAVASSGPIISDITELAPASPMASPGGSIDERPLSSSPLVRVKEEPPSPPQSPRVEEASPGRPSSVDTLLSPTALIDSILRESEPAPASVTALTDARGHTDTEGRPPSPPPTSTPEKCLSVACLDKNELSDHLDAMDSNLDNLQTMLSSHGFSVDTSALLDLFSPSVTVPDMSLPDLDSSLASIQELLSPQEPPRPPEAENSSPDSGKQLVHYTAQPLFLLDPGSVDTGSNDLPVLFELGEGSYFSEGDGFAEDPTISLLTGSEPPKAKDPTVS
Sequence of ETV5 (P41161 whole entry): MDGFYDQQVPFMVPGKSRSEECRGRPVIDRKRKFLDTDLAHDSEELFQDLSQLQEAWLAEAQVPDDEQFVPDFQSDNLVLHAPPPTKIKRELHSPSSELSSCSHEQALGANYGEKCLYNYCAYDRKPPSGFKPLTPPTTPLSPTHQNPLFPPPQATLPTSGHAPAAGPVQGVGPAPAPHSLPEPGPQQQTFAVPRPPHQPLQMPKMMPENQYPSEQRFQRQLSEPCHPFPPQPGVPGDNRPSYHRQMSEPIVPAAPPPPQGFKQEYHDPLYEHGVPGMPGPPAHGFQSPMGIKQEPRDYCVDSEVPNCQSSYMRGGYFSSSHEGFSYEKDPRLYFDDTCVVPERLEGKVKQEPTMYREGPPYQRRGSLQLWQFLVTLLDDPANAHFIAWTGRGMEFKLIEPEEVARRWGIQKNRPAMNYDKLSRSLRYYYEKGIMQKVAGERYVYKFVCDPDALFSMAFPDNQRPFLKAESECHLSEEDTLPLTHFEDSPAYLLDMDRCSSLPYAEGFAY
Sequence of ETV6 (P41212 whole entry): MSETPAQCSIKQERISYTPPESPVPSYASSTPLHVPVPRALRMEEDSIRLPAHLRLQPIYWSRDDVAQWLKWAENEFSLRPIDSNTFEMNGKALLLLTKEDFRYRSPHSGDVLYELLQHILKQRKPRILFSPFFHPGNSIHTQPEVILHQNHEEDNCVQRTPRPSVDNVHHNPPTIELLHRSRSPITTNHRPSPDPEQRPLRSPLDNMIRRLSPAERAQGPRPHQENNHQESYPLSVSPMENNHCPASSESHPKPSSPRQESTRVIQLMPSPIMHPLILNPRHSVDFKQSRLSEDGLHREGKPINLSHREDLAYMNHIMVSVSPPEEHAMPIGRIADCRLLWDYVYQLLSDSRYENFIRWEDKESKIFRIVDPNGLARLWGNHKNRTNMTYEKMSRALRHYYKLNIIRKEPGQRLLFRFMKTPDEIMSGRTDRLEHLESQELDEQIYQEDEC
Sequence of ETV1 (P50549 whole entry): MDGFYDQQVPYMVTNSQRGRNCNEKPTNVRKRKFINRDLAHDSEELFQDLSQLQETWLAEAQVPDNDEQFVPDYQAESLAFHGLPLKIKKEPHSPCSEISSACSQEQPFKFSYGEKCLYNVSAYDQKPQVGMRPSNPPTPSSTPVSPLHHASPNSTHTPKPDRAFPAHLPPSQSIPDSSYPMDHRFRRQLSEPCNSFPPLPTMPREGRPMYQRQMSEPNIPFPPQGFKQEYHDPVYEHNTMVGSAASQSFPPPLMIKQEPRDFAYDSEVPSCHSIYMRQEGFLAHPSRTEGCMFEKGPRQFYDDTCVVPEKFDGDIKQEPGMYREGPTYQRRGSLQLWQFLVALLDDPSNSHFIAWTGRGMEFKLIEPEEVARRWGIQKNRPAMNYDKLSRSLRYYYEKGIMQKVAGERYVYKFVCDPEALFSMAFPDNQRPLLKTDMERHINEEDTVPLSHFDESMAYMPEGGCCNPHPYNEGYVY

In the case of TATCGA, the binding signal with FEV is 1.2 fold enrichment (6-mer frequency, TF over GST control); with ETV5 it was 1.29 fold enrichment (6-mer frequency, TF over GST control); with HSF1, 1.83 fold enrichment (6-mer frequency, TF over GST control); in the assay with SPIC, 1.28 fold enrichment (6-mer frequency, TF over GST control); with ELF4, 1.34 fold enrichment (6-mer frequency, TF over GST control); with ELK4, 1.37 fold enrichment (6-mer frequency, TF over GST control). For the same sequence, the binding signal in the assay with ETV2 was 1.44 fold enrichment (6-mer frequency, TF over GST control); with ELF3, 1.55 fold enrichment (6-mer frequency, TF over GST control); with CRX it was 1.59 fold enrichment (6-mer frequency, TF over GST control); in the assay with ETV1, 1.31 fold enrichment (6-mer frequency, TF over GST control); in the assay with ERF, 1.38 fold enrichment (6-mer frequency, TF over GST control); in the assay with ETV3L it was 1.41 fold enrichment (6-mer frequency, TF over GST control). The binding signal was 1.44 fold enrichment (6-mer frequency, TF over GST control) with ETS2; 1.34 fold enrichment (6-mer frequency, TF over GST control) with SPDEF; 1.32 fold enrichment (6-mer frequency, TF over GST control) with ETV7; 1.18 fold enrichment (6-mer frequency, TF over GST control) with ELF5; 1.25 fold enrichment (6-mer frequency, TF over GST control) in the assay with ETV3; 1.35 fold enrichment (6-mer frequency, TF over GST control) with ETV6.
